Screening results from PubChem.
The sample as a whole holds a higher share of hits than the screen did.
Marburg entry inh = inhibitors of Marburg virus binding or cell entry. Potency, µM (highest dose often 37.8 µM), hits mostly inhibitors. AID 540276. Marburg virus pseudotyped entry inhibition, cell reporter. 1.8% of 300,000 active; calls by dose curve; tested in HEK293 cells
Cycloheximide cs = counter-screen hit for Shiga toxin inhibitors, cycloheximide | cell reporter, cycloheximide protein synthesis inhibition counterscreen | 12% of 300,000 active | max response, %; in the data active means max response mostly above about 13%, no sharp cut-off; inactive means mostly below about 14%; further: read at 38.3 µM for the half of the compounds with a filed dose
AMA1-RON2 inh = inhibitors of Plasmodium falciparum AMA1-RON2 interaction; AlphaScreen AMA1-biotinylated RON2 peptide binding; Potency, µM (titrated, usually from 58.2 µM), hits mostly inhibitors; 0.2% of 360,000 active; AID 720542; active means well fitted inhibition curve with a large enough effect; inconclusive means small, poorly fitted or top-dose-only effect; inactive means no such curve, though single readings can be large or run the other way; further: nearly all actives have a fitted effect of over 45% in size
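AMA1 (3D7) with his tag at 25 nM final met compounds first, then biotinylated RON2 peptide at 25 nM; detection used donor plus acceptor beads, 10 µg/mL apiece, read by AlphaScreen after 30 min at room temperature.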
Shiga inhibitor = inhibitors of Shiga toxin in Vero cells. Vero cells, Shiga toxin protein synthesis inhibition reporter. inhibition, % at 38.7 µM. 9.2% of 290,000 active. AID 2315; in the data active means inhibition mostly above about 28%, no sharp cut-off; inactive means mostly below about 43%
LASV entry inh = inhibitors of Lassa virus binding or cell entry | Lassa virus pseudotype entry inhibition, cell reporter | Potency, µM (series often up to 37.9 µM), most hits filed as inhibitors | 1.2% of 300,000 active | AID 540256; calls by dose curve; tested in HEK293 cells; further: nearly all actives have a fitted effect of over 50% in size
Large screens that a line does not name were inactive.

O=C(CCO)c1ccc(O)cc1	AMA1-RON2 inh inconclusive (no result: Marburg entry inh, LASV entry inh)
COc1c(C(=O)Nc2ccc(Cc3ccncc3)cc2)ccc2ccccc12	Marburg entry inh inconclusive, Cycloheximide cs 20, Shiga inhibitor 96, LASV entry inh inconclusive
O=C(CCc1nc(-c2ccccc2)no1)N1CCCC1	none
CC(=O)c1c(C)[nH]c(C(=O)NC2=NCCS2)c1C	Cycloheximide cs 17, Shiga inhibitor 30
N#CCCN(Cc1ccccc1)C(C(=O)NC1CCCCC1)c1cc2ccccc2o1 (stereo unspecified)	none (no result: Marburg entry inh, Cycloheximide cs, Shiga inhibitor, LASV entry inh)
CCCCn1c(=O)c2oc3ccccc3c2n(Cc2cccc(C)c2)c1=O	none (no result: Marburg entry inh, Cycloheximide cs, AMA1-RON2 inh, Shiga inhibitor)
Cc1cccc(NC(=O)c2cc(NC(=O)C3CCCCC3C(=O)O)ccc2N2CCOCC2)c1 (stereo unspecified)	none
CCc1ccccc1NS(=O)(=O)c1ccc(NC(=O)N2CCCC2)cc1	none (no result: Marburg entry inh, Cycloheximide cs, AMA1-RON2 inh, Shiga inhibitor)
O=C(Oc1ccccc1F)c1nc(SCc2ccc(F)cc2)ncc1Cl	none (no result: Cycloheximide cs, AMA1-RON2 inh, Shiga inhibitor)
CCn1c(P(C)(=O)O)nc2ccccc21	none
C=CCN(CC(=O)Nc1cccnc1)S(=O)(=O)c1ccc(Cl)cc1	Marburg entry inh inconclusive, LASV entry inh inconclusive (no result: Cycloheximide cs, Shiga inhibitor)
Cc1cccc(-c2nc3ccccc3c(=O)n2N)c1	none (no result: Marburg entry inh, LASV entry inh)
COCCn1c(SCC(=O)NCCCN2CCCC2=O)nc2sc3c(c2c1=O)CCCC3	none (no result: Cycloheximide cs, Shiga inhibitor)
CCCn1c(N)c(C(=O)CSc2nnc(N)s2)c(=O)[nH]c1=O	none (no result: Marburg entry inh, Cycloheximide cs, Shiga inhibitor, LASV entry inh)
Cc1noc(NS(=O)(=O)c2ccc(NC(=O)CSc3nc4c(cc3C#N)CCCC4)cc2)c1C	none (no result: Marburg entry inh, LASV entry inh)
CCCc1nnc(NC(=O)c2nc(S(=O)(=O)Cc3ccc(C)cc3)ncc2Cl)s1	Cycloheximide cs 30.5, Shiga inhibitor 44.4, LASV entry inh inconclusive
COc1ccc(N/C=C/C(=O)c2ccc3c(c2)OCO3)cc1OC	Marburg entry inh inconclusive, Cycloheximide cs 67.1, Shiga inhibitor 61.4, LASV entry inh inconclusive
Cc1cccc2sc(NC(=O)C3CCCO3)nc12 (stereo unspecified)	Cycloheximide cs 32, Shiga inhibitor 111
O=C(NCc1ccc(F)cc1)c1noc2c1CCCC2	Cycloheximide cs 20, LASV entry inh inconclusive
COc1cccc(CNC(=O)c2ccc(NC(=O)N3CC(C)Sc4ccccc43)cc2)c1 (stereo unspecified)	none (no result: Cycloheximide cs, AMA1-RON2 inh, Shiga inhibitor)
CCOC(=O)c1[nH]c(C)c(C(=O)NCCC2=CCCCC2)c1C	none
OCC1CCN(Cc2nc(Cc3ccccc3Cl)no2)CC1	Cycloheximide cs 12
COC(=O)c1cccc(NC(=O)C2COc3ccccc3O2)c1C (stereo unspecified)	none
Cc1ccc(S(=O)(=O)N2CCCCC2)cc1NC(=O)c1ccc2c(=O)n3c(nc2c1)CCCCC3	Marburg entry inh inconclusive, LASV entry inh 16µM (no result: AMA1-RON2 inh)
CC/C(=N\NC(=O)c1ccccc1)c1c(O)n(C2CCCCC2)c(=O)[nH]c1=O	Cycloheximide cs 34, Shiga inhibitor 51 (no result: Marburg entry inh, LASV entry inh)
O=C(NNC(=S)Nc1ccccc1C(F)(F)F)c1cccnc1	Cycloheximide cs 10
CCc1ccc(NS(=O)(=O)c2[nH]ncc2C(=O)OC)cc1	Marburg entry inh inconclusive (no result: Cycloheximide cs, AMA1-RON2 inh, Shiga inhibitor)
Cc1cc(C)c(NC(=O)C(=O)NCC(c2cccnc2)N2CCN(Cc3ccccc3)CC2)c(C)c1 (stereo unspecified)	none (no result: Marburg entry inh, Cycloheximide cs, AMA1-RON2 inh, Shiga inhibitor)
CCCOc1ccc(C(=O)Nc2ccc3oc(-c4ccc5ccccc5c4)nc3c2)cc1	none (no result: Marburg entry inh, Cycloheximide cs, AMA1-RON2 inh, Shiga inhibitor)
CCSc1nnc(NC(=O)Nc2cccc(C)c2)s1	Marburg entry inh inconclusive, Cycloheximide cs 38.1, Shiga inhibitor 100.5, LASV entry inh inconclusive
COCC(C)n1c(C)cc(C(=O)COC(=O)c2cccn2C)c1C (stereo unspecified)	none (no result: Marburg entry inh, Cycloheximide cs, Shiga inhibitor, LASV entry inh)
COCCN(C(=O)c1sc2ccccc2c1Cl)c1c(N)n(CC(C)C)c(=O)[nH]c1=O	none (no result: Marburg entry inh, Cycloheximide cs, Shiga inhibitor, LASV entry inh)
Nc1ccc2c(c1)C/C(=C/c1ccco1)C2=O	Marburg entry inh inconclusive, Cycloheximide cs 56, Shiga inhibitor 123
CCCn1nc2cc(C(=O)NCCc3cccs3)ccc2c1OCC	Cycloheximide cs 29, Shiga inhibitor 73 (no result: Marburg entry inh, LASV entry inh)
CC1CC(C)CN(S(=O)(=O)c2ccc(C(=O)Nc3nnc(-c4cccs4)o3)cc2)C1 (stereo unspecified)	Marburg entry inh 7.9µM, LASV entry inh inconclusive
CCN(CC)c1ccc2cc(C(N)=O)c(=O)oc2c1	Cycloheximide cs 23
Cc1ccc(N=CNc2ccc(C)cc2C)c(C)c1	none
Cc1cc(C)c(C#N)c(OCC(=O)c2ccccc2)n1	Cycloheximide cs 39
COc1ccc(CCN(Cc2cccs2)S(=O)(=O)c2ccc(S(=O)(=O)N3CCCCCC3)cc2)cc1OC	none
CCC(=O)c1ccc(OC(=O)N(C)c2ccccc2)cc1	Cycloheximide cs 26
C=CC[N+]1(CC(=O)NCc2ccc(NC(C)=O)cc2)CCOCC1	none
CC(C)(C)c1ccc(/C=N/NC(=S)NC2CCCCC2)cc1	Marburg entry inh inconclusive, Shiga inhibitor 46.9, LASV entry inh inconclusive
COCCNc1nc(-c2ccccc2CO)c2sc(-c3ccccc3)cc2n1	none (no result: Marburg entry inh, Cycloheximide cs, Shiga inhibitor, LASV entry inh)
CC(C)(C)OC(=O)N/N=C\c1ccc(OC(=O)c2ccco2)cc1	Marburg entry inh inconclusive, Cycloheximide cs 38, Shiga inhibitor 79, LASV entry inh inconclusive
O=C1CCCc2nc3c(cc21)C(O)Oc1c-3ccc2ccccc12 (stereo unspecified)	Cycloheximide cs 49, Shiga inhibitor 65
CC(C)(C)C(=O)Nc1ccc(-c2nc3ccc(NC(=O)C(C)(C)C)cc3[nH]2)cc1	none (no result: Marburg entry inh, Cycloheximide cs, AMA1-RON2 inh, Shiga inhibitor)
O=C(N/N=C\c1cccnc1)c1ccc(Br)s1	Cycloheximide cs 34
Nc1nc(NCC2CCCO2)nc(Nc2cccc(F)c2)c1[N+](=O)[O-] (stereo unspecified)	none (no result: Marburg entry inh, LASV entry inh)
Cc1ccc(C)c(CN2CCCN(CC(=O)Nc3ccc(C)c(C)c3)S2(=O)=O)c1	none (no result: Marburg entry inh, Cycloheximide cs, AMA1-RON2 inh, Shiga inhibitor)
CC(=O)N1CCc2cc(S(=O)(=O)NC(CC(C)C)C(=O)N3CCCC3)ccc21 (stereo unspecified)	none (no result: Marburg entry inh, LASV entry inh)
O=C(/C=C/c1ccc(OCCCF)cc1)N1CCOCC1	Cycloheximide cs 30, Shiga inhibitor 66 (no result: Marburg entry inh, LASV entry inh)
O=[N+]([O-])c1ccc(C2=NCCO2)cc1	Cycloheximide cs 39, Shiga inhibitor 74 (no result: Marburg entry inh, LASV entry inh)
Cc1ccccc1NC(=O)n1ncc2cc(Cl)ccc21	Cycloheximide cs 20.8
Cc1cc(C)nc(SCC2COc3ccccc3O2)n1 (stereo unspecified)	Shiga inhibitor 79
C/C(CC(=O)Nc1cccnc1)=N/NC(=O)COc1ccc(Cl)cc1Br	none
O=c1c2ccccc2nc2sc3ccccc3n12	Marburg entry inh inconclusive, Cycloheximide cs 20, Shiga inhibitor 97
O=C(NC(=S)Nc1ccccn1)c1ccc([N+](=O)[O-])cc1	Marburg entry inh inconclusive, Cycloheximide cs 51.1, Shiga inhibitor 198.8
C/C=C/c1ccc(OCCCn2cncn2)c(OC)c1	Marburg entry inh inconclusive, Cycloheximide cs 11, AMA1-RON2 inh inconclusive
CCOC(=O)c1ccc(NC(=O)C2COc3ccccc3O2)cc1 (stereo unspecified)	none (no result: Shiga inhibitor)
